Test results as given in PubChem BioAssay (NCI).
This is part of a sample that, as a whole, favours compounds with a hit. Of some 83,000 tested, about 20% had one in any assay.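 Compound tested at a single concentration for 48 hours in 96-well plates; a percent growth value below 10 was scored as active.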 Calls of active or inactive are those of the source.

Experiments:
Assay in all cases: NCI-60 one-dose screen, 48 h (100 = growth as untreated, 0 = no growth, -100 = all killed)
Conditions in all cases: 10 µM unless noted
[1] = test system: DU-145 prostate
[2] = test system: K-562 leukemia
[3] = test system: MALME-3M melanoma
[4] = test system: MDA-MB-231 breast
[5] = test system: RXF 393 renal
[6] = test system: SF-268 CNS
[7] = test system: SF-295 CNS
[8] = test system: SF-539 CNS
[9] = test system: UACC-257 melanoma
[10] = test system: M14 melanoma
[11] = test system: HCT-15 colon
[12] = test system: HT29 colon
[13] = test system: SNB-75 CNS
[14] = test system: SNB-19 CNS
[15] = test system: U251 CNS
[16] = test system: PC-3 prostate
[17] = test system: SK-MEL-5 melanoma
[18] = test system: UACC-62 melanoma
[19] = test system: LOX IMVI melanoma
[20] = test system: SK-MEL-28 melanoma

Measured: growth

COc1ccc(-c2cc(-c3ccccc3)nc(NCCNc3ccnc4cc(Cl)ccc34)n2)cc1
active: [1] -73.8% | [2] -47.1% | [3] -77.1% | [4] -89.8% | [5] -87% | [6] -40.1% | [7] -75.4% | [8] -81.7% | [9] -78.8% | [10] -78.7% | [11] -81% | [12] -48.8% | [13] -68.3% | [14] -83.7% | [15] -84.3% | [16] -81.8% | [17] -97.6% | [18] -89.9% | [19] -79% | [20] -92.8%

Cn1cc(-c2noc(-c3cn(C)c4ncc(Br)cc34)n2)c2cc(Cl)ccc21
inactive: [1] 87% | [2] 66.3% | [3] 35.4% | [4] 57.2% | [5] 105% | [6] 59.1% | [7] 63% | [8] 48.9% | [9] 99.2% | [10] 82.4% | [11] 87.6% | [12] 67.3% | [13] 56.2% | [14] 63% | [15] 97.5% | [16] 80.3% | [17] 83.9% | [18] 78.5% | [19] 65.4% | [20] 86.8%

Nc1cc(N)c(N=Nc2ccc(S(=O)(=O)O)cc2)cc1N=Nc1ccc(-c2ccc(N=Nc3ccc(O)c(C(=O)O)c3)cc2)cc1
inactive: [1] 111% | [2] 108% | [3] 93.2% | [4] 100% | [5] 124% | [6] 104% | [7] 103% | [8] 100% | [9] 101% | [10] 99.8% | [11] 103% | [12] 103% | [13] 98.9% | [14] 95.6% | [15] 101% | [16] 98.2% | [17] 101% | [18] 94.6% | [19] 100% | [20] 106%

Cc1ccc(Oc2c(/C=N/NC(=O)Cn3c(=O)sc4ccccc43)c(C)nn2-c2ccccc2)cc1
inactive: [1] 78.1% | [2] 27.2% | [3] 66.5% | [4] 72.2% | [5] 72.9% | [6] 53.3% | [7] 42.1% | [8] 75.2% | [9] 73.2% | [10] 59.2% | [11] 42.2% | [12] 31.3% | [13] 53.4% | [14] 61.5% | [15] 42.9% | [16] 35.8% | [17] 37.7% | [18] 52.7% | [19] 64.7% | [20] 93.5%

C[C@]12CCc3c(ccc4cc(O)ccc34)[C@@H]1CC[C@H]2O
inactive: [1] 104% | [2] 94.9% | [3] 101% | [4] 88.3% | [5] 97.2% | [6] 91.4% | [7] 84.9% | [8] 91% | [9] 102% | [10] 101% | [11] 93.4% | [12] 104% | [13] 89.2% | [14] 87.2% | [15] 101% | [16] 88.8% | [17] 101% | [18] 61.4% | [19] 96.4% | [20] 99.3%

CSc1nc(N)c(N=Nc2ccc(S(=O)(=O)Nc3nnc(C)s3)cc2)c(=O)[nH]1
inactive: [1] 101% | [2] 138% | [3] 109% | [4] 103% | [5] 110% | [6] 101% | [7] 133% | [8] 109% | [9] 117% | [10] 101% | [11] 109% | [12] 104% | [13] 107% | [14] 103% | [15] 119% | [16] 97.5% | [17] 104% | [18] 94.3% | [19] 118% | [20] 108%

C=C(CN=[N+]=[N-])[C@@H]1CC[C@]2(C)[C@H](CC[C@@H]3[C@H]4[C@H]5OC(=O)[C@@]4(CCC5(C)C)CC[C@]32C)[C@@]1(C)CCC#N
inactive: [1] 98.2% [100 µM] | [2] 45.6% [100 µM] | [3] 90.1% [100 µM] | [4] 48.9% [100 µM] | [5] 108% [100 µM] | [6] 92.9% [100 µM] | [7] 96.7% [100 µM] | [8] 88% [100 µM] | [9] 77.2% [100 µM] | [10] 69.1% [100 µM] | [11] 87.6% [100 µM] | [12] 61.7% [100 µM] | [13] 89.6% [100 µM] | [14] 90.5% [100 µM] | [15] 79.6% [100 µM] | [16] 45.3% [100 µM] | [17] 41.5% [100 µM] | [18] 57.7% [100 µM] | [19] 69.3% [100 µM] | [20] 98.4% [100 µM]

O=C(CCN1CCCCC1)c1ccc(Cl)cc1
inactive: [1] 106% | [2] 118% | [3] 105% | [4] 104% | [5] 113% | [6] 104% | [7] 94.2% | [8] 99.9% | [9] 108% | [10] 107% | [11] 98.5% | [12] 104% | [13] 89.1% | [14] 103% | [15] 107% | [16] 91.6% | [17] 97.6% | [18] 103% | [19] 91.3% | [20] 108%

CC[C@@](C)(NC(=O)[C@H](C)NC(=O)CCNC(=O)C(C)(C)NC(=O)[C@H](C)NC(=O)[C@@H]1CCCN1C(=O)[C@@](C)(CC)NC(=O)[C@H](Cc1ccccc1)NC(=O)C1CCCN1C(=O)C(C)(C)NC(=O)C1CCCN1C(=O)C(C)(C)NC(C)=O)C(=O)NCCC(=O)N[C@@H](CC(C)C)C(=O)NC(C)(C)C(=O)NCCC(=O)N[C@@H](CC(C)C)C(=O)NC(C)(C)C(=O)NC(C)(C)C(=O)N[C@@H](CC(C)C)C(=O)NCCC(=O)NCO (stereo not given in full)
active: [1] -100% | [2] -60.9% | [3] -84.9% | [4] -88.5% | [5] -97.5% | [6] -96.8% | [7] -98.6% | [8] -90% | [9] -95.2% | [10] -88.6% | [11] -99.4% | [12] -70.8% | [13] -96.4% | [14] -87.2% | [15] -99.1% | [16] -94.6% | [17] -100% | [18] -75.3% | [19] -100% | [20] -84.1%

O=C(Nc1ccc(F)cc1)c1ccccc1
inactive: [1] 104% | [2] 103% | [3] 98.8% | [4] 105% | [5] 116% | [6] 105% | [7] 93.4% | [8] 99.3% | [9] 107% | [10] 106% | [11] 96.6% | [12] 114% | [13] 106% | [14] 101% | [15] 102% | [16] 108% | [17] 101% | [18] 90.8% | [19] 105% | [20] 101%

Cc1ccc(NC(=O)N[C@@H](Cc2cc(F)cc(F)c2)C(=O)N[C@@H]2C(=O)N3CCC[C@H]3C(=O)N3CCOC[C@H]3C(=O)N[C@@H](C)C(=O)N3C[C@H](C)C[C@H]3C(=O)O[C@H]2C)cc1
active: [4] 9.97%
inactive: [1] 31.2% | [2] 17.2% | [3] 33.6% | [5] 36.9% | [6] 28.5% | [7] 12.7% | [8] 47.6% | [9] 20.9% | [10] 26.9% | [11] 32.9% | [12] 32.4% | [13] 16.9% | [14] 21.5% | [15] 27.1% | [16] 19.1% | [17] 10.6% | [18] 26.3% | [19] 38.3% | [20] 42.3%

CCCCCC1CCCCN1C(=O)OCCCC (stereo not given)
inactive: [1] 118% | [2] 109% | [3] 88.9% | [4] 77.5% | [5] 96.9% | [6] 99.1% | [7] 89.3% | [8] 92% | [10] 105% | [11] 101% | [12] 103% | [13] 81.4% | [14] 105% | [15] 104% | [16] 111% | [17] 99.4% | [18] 76.4% | [19] 94.7% | [20] 116%
active: [9] -7.74%

O=S(=O)(NCc1ccccc1)c1ncnc2nc[nH]c12
inactive: [1] 111% | [2] 97.1% | [3] 117% | [4] 107% | [5] 114% | [6] 110% | [7] 104% | [8] 98.1% | [9] 92.7% | [10] 108% | [11] 108% | [12] 106% | [13] 91.4% | [14] 108% | [15] 86% | [16] 105% | [17] 99.7% | [18] 96.4% | [19] 99.1% | [20] 107%

CCN=C1C=CC(=C(c2ccc(N(CC)CC)cc2)c2ccc(N(CC)CC)cc2)c2ccccc21
active: [1] -96.5% | [2] -13.6% | [3] -82.6% | [4] -8.34% | [5] -74.4% | [6] -18.6% | [7] -80.9% | [8] -82.9% | [9] -69.9% | [10] -67% | [11] -70.9% | [12] -59.7% | [13] -22% | [14] -57.8% | [15] -89.1% | [16] -66.8% | [17] -99.5% | [18] -37.4% | [19] -64.6% | [20] -67.6%

O=C(CCNCc1ccccc1)c1ccccc1
inactive: [1] 105% | [2] 108% | [3] 104% | [4] 121% | [5] 116% | [6] 108% | [7] 90% | [8] 98.1% | [9] 102% | [10] 105% | [11] 106% | [12] 106% | [13] 109% | [14] 114% | [15] 101% | [16] 106% | [17] 99% | [18] 97.5% | [19] 105% | [20] 113%
